Experimental data as given in ChEMBL document CHEMBL1961873, “Compounds: GSK PKIS; Assays: Nanosyn kinase panel” (2012).
Several values for one entry are separate records, joined by “and”; a condition that tells them apart may be missing. Identical values can stand only once.

Key:
[1] = tested on: Epidermal growth factor receptor (Homo sapiens), P00533 [T790M]; details: at 1 µM
[2] = tested on: Epidermal growth factor receptor (Homo sapiens), P00533 [L858R,T790M]; details: at 0.1 µM
[3] = tested on: Epidermal growth factor receptor (Homo sapiens), P00533 [L858R,T790M]; details: at 1 µM
[4] = molecular target: Ephrin type-A receptor 2 (Homo sapiens) (UniProt P29317); details: at 0.1 µM
Sequence of Ephrin type-A receptor 2 (Homo sapiens) (P29317 whole entry): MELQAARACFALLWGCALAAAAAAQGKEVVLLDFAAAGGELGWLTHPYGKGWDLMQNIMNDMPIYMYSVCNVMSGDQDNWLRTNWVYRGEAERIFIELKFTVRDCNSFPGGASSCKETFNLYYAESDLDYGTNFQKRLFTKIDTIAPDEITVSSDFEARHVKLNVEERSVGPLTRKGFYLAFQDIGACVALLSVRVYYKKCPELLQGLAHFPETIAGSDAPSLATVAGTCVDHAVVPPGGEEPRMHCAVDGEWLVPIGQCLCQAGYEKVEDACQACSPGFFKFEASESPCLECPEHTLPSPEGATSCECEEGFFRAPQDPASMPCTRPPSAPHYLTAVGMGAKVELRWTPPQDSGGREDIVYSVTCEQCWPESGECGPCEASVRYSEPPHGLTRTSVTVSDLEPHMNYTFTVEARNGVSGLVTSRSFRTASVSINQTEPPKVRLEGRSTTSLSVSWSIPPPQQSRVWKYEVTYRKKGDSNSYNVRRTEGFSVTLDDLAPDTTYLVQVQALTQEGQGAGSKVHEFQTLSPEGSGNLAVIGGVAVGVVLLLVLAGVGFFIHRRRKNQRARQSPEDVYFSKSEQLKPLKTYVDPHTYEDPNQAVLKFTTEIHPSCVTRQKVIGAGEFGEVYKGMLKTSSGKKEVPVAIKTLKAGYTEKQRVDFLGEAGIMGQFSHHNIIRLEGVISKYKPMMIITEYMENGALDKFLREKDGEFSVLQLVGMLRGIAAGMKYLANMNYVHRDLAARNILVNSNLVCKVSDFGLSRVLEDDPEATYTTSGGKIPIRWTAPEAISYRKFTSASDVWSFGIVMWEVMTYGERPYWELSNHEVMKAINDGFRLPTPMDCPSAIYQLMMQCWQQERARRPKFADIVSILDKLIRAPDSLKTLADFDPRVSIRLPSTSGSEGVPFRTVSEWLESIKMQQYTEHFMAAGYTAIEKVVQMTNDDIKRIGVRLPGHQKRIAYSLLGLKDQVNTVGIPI

[5] = molecular target: Ephrin type-A receptor 2 (Homo sapiens) (UniProt P29317); details: at 1 µM
[6] = molecular target: T1, Ephrin type-A receptor 3 (Homo sapiens) (UniProt P29320); details: at 0.1 µM
T1 sequence (whole entry): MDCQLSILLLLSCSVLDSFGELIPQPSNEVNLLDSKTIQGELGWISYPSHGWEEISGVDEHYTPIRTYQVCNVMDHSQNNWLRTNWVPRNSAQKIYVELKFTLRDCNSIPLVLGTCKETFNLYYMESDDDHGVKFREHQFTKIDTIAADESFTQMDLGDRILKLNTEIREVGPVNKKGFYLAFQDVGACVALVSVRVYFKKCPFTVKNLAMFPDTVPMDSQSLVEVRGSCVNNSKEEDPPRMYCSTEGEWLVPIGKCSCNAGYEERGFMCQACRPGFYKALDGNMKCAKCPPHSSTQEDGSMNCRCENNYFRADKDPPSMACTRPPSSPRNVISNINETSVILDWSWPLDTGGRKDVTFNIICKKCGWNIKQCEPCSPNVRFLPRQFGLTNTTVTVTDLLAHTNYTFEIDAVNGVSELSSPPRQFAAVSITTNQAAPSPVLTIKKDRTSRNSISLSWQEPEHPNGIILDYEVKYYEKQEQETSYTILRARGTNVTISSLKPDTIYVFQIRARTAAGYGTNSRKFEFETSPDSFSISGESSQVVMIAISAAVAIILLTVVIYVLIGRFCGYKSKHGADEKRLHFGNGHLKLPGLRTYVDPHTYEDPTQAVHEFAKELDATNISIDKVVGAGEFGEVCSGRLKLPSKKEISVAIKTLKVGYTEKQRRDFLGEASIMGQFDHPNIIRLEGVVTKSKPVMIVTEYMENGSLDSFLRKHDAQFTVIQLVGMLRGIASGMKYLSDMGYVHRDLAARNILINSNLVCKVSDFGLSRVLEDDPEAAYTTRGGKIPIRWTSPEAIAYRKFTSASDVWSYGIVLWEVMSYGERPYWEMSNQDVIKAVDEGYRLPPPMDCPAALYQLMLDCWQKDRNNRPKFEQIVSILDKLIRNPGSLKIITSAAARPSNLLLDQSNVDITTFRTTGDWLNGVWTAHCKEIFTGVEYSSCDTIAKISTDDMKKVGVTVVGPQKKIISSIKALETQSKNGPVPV

[7] = molecular target: T1, Ephrin type-A receptor 3 (Homo sapiens); details: at 1 µM
[8] = molecular target: Ephrin type-A receptor 4 (Homo sapiens) (UniProt P54764); details: at 0.1 µM
Sequence of Ephrin type-A receptor 4 (Homo sapiens) (P54764 whole entry): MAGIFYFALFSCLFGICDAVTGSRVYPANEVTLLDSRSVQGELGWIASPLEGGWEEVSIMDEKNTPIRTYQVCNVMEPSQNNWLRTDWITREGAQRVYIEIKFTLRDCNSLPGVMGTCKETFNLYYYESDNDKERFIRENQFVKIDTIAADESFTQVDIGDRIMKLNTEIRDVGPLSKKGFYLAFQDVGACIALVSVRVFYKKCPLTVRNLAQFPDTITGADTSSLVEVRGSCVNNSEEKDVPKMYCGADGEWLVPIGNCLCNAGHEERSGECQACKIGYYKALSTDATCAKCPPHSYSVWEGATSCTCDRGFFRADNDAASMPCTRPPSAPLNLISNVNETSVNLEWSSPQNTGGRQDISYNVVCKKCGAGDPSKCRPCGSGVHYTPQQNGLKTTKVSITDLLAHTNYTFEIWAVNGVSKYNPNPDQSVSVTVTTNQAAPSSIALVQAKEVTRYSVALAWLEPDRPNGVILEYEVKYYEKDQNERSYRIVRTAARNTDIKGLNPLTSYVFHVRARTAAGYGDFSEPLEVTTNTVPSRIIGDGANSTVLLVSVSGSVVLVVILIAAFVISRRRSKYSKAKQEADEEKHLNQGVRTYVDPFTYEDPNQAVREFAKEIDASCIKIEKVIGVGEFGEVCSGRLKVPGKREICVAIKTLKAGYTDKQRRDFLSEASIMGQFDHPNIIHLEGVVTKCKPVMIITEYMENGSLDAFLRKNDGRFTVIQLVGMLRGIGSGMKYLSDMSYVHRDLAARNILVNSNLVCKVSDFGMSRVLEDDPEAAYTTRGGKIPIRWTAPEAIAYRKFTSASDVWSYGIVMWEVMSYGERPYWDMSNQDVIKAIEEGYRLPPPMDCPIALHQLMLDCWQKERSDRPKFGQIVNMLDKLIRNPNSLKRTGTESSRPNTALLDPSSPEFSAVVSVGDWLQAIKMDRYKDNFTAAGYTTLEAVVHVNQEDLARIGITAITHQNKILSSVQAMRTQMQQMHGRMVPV

[9] = molecular target: Ephrin type-A receptor 4 (Homo sapiens) (UniProt P54764); details: at 1 µM
[10] = molecular target: T2, Ephrin type-B receptor 2 (Homo sapiens) (UniProt P29323); details: at 0.1 µM;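 note: reported as mean inhibition of EPHB2, from the GSK PKIS dataset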
T2 sequence (whole entry): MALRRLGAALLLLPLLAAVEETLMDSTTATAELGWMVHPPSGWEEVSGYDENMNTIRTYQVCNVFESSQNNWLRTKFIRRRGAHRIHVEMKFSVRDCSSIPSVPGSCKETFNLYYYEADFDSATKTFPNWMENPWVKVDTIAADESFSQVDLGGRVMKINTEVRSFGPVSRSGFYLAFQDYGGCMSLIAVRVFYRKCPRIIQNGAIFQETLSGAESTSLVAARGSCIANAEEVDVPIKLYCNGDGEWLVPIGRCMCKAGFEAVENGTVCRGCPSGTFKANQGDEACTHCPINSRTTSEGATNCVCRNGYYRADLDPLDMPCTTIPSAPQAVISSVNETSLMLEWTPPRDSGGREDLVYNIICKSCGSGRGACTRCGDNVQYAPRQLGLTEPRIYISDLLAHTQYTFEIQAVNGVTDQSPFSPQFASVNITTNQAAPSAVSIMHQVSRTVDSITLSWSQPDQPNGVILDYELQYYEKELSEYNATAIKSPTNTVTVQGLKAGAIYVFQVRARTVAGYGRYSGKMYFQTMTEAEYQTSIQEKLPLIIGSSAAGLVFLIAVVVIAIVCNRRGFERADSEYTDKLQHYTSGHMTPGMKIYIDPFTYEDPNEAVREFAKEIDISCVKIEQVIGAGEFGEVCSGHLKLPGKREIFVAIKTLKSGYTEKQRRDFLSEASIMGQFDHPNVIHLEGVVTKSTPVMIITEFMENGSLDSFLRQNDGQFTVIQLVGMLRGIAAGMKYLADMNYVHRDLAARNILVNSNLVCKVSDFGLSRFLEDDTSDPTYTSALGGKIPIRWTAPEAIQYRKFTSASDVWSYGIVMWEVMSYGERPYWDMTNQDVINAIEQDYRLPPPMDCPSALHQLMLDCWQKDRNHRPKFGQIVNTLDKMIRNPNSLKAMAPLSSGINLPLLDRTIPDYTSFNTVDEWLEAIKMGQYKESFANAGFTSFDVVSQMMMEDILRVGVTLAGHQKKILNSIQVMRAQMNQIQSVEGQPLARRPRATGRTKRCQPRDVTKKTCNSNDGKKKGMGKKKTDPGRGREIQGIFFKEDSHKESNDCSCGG

Sequence of Epidermal growth factor receptor (Homo sapiens), P00533 [T790M] (P00533 whole entry T790M): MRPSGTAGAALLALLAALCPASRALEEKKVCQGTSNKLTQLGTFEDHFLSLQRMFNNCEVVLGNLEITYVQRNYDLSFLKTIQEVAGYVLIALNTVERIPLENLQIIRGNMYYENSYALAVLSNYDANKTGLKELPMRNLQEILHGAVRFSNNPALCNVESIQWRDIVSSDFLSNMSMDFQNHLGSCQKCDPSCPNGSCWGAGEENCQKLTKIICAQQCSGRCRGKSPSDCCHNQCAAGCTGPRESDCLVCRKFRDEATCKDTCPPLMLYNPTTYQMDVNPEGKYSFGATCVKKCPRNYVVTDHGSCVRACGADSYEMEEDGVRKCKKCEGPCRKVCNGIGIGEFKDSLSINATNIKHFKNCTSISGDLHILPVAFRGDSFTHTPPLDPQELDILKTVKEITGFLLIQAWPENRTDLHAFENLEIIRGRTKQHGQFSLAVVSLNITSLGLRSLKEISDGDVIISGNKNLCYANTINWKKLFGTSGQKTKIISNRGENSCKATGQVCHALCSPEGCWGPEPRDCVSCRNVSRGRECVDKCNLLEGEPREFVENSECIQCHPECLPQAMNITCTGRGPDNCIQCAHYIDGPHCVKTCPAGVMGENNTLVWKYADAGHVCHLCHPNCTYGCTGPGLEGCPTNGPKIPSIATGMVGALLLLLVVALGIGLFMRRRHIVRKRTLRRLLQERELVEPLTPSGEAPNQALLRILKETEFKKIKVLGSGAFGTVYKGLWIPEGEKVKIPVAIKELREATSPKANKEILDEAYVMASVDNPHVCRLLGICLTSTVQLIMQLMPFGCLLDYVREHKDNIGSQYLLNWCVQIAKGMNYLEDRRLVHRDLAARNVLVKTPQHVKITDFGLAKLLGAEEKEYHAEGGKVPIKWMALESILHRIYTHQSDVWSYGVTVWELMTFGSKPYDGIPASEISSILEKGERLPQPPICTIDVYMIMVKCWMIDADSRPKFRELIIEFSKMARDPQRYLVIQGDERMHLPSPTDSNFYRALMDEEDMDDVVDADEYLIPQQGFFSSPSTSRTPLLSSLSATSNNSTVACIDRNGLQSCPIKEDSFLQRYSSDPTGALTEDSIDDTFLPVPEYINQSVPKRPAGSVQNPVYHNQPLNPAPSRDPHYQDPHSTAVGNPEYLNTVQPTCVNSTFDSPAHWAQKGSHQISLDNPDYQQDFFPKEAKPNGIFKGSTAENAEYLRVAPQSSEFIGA
Sequence of Epidermal growth factor receptor (Homo sapiens), P00533 [L858R,T790M] (P00533 whole entry T790M/L858R, looked up): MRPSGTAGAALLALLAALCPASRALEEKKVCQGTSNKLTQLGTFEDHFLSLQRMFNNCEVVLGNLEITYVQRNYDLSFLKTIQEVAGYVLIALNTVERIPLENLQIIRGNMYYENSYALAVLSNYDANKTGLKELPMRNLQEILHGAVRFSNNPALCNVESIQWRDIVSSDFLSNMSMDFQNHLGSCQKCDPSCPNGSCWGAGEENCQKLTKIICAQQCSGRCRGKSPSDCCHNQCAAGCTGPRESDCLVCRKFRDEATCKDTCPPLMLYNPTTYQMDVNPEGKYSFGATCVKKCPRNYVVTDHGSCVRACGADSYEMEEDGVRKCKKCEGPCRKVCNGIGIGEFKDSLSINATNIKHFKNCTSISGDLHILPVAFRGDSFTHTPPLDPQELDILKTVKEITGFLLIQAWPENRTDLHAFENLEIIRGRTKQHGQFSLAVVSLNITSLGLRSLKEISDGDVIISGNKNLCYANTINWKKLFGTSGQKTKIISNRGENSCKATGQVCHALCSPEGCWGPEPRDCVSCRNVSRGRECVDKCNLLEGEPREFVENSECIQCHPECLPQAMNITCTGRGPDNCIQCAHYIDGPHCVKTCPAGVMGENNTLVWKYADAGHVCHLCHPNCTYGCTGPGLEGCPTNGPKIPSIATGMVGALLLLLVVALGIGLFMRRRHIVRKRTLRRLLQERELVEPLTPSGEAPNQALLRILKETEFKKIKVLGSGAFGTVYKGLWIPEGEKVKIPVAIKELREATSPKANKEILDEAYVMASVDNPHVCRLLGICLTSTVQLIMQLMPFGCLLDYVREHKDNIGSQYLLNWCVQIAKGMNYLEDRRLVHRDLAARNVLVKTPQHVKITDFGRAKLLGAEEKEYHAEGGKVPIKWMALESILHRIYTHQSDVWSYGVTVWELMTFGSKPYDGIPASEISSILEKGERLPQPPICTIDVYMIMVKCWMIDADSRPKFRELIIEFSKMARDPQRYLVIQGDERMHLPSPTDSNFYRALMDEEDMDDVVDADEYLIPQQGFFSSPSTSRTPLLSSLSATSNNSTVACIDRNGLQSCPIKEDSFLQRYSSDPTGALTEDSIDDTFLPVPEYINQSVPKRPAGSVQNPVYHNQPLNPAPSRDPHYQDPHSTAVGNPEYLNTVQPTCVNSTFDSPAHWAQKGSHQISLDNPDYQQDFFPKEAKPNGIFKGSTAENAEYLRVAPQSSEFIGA

Row | SMILES | inhibition [1] | inhibition [2] | inhibition [3] | inhibition [4] | inhibition [5] | inhibition [6] | inhibition [7] | inhibition [8] | inhibition [9] | inhibition [10]
1 | CCn1c(-c2nonc2N)nc2cncc(C(=O)NCCNC)c21 | 4.6% | 1.4% | 5.19% | 0.81% | -0.9% | 1.15% | 5.09% | 7.32% | 10.1% | 12.1%
2 | CNC(=O)c1ncccc1Nc1nc(Nc2cc3c(cc2OC)CCCN3C(=O)CN(C)C)nc2[nH]ccc12 | 54.4% | 43.7% | 80.5% | 0.62% | 0.22% | 5.44% | 5.06% | 7.88% | 7.89% | 8.66%
3 | COc1ccc2ncn(-c3cc(O[C@H](C)c4ccccc4C(F)(F)F)c(C(N)=O)s3)c2c1 | -1.39% | -1.39% | -0.48% | -3.1% | -4.03% | 0.39% | 2.63% | 0.27% | 0.47% | 1.25%
4 | COc1cccc(-n2ncc3c(N/N=C/c4ccc(C(=O)NCCN(C)C)cc4)ncnc32)c1 | 4.06% | 4.3% | 25.9% | 1.33% | 5.44% | 3.11% | 6.35% | 2.76% | 15.9% | 14.1%
5 | CN1CCC(C(=O)Nc2n[nH]c3nc(-c4ccc(O)cc4)c(Br)cc23)CC1 | 2.93% and 1.04% | -0.55% and -2.98% | 1.4% and -0.59% | -3.15% and 0% | -2.77% and -1.38% | -0.96% and 1.14% | -1.23% and 3.96% | 7.94% and 4.03% | 10.9% and 9.16% | 2.8% and -0.98%
6 | NS(=O)(=O)c1cccc(N/C=C2\C(=O)Nc3ccccc32)c1 | 1.35% | 2.94% | 5.43% | 0.86% | 1.68% | 3.01% | 3.78% | 7.61% | 3.9% | 9.06%
7 | O=C1Nc2ccccc2/C1=C1\CCc2cc(O)ccc21 | 2.73% | 1.8% | 4.76% | 2.66% | 2% | 6.06% | 4.39% | 7.97% | 3.3% | 3.53%
8 | c1ccc(-c2n[nH]cc2-c2ccnc(-c3ccc(OCCn4ccnc4)cc3)c2)nc1 | 0.85% | -0.66% | 2.87% | -2.85% | -3.04% | -1.82% | 0.58% | 0.18% | 0.69% | -0.16%
9 | CS(=O)(=O)CCNCc1ccc(-c2ccc3ncnc(Nc4ccc(OCc5cccc(C(F)(F)F)c5)cc4)c3c2)o1 | 1.6% | 0.98% | 3.77% | 0.34% | 0.55% | 2.95% | 2.34% | 6.4% | 8.61% | 7.05%
10 | CN1CCN(Cc2ccc(-c3cc4ncnc(Nc5ccc(OCc6cccc(F)c6)c(Cl)c5)c4s3)o2)CC1 |  |  |  | -2.36% and 1.48% | -2.73% and 2.15% | 2.75% and 5.84% | 2.47% and 3.64% | 4.95% and 10.4% | 6.16% and 11.9% | 5.13% and 6.55%
11 | CC1(C)CC(n2cnc(-c3ccc(F)cc3)c2-c2ccnc(N)n2)CC(C)(C)N1 | -1.34% | 2.59% | 1.85% | -2.86% | -2.93% | -0.75% | -0.11% | 0.35% | -1.89% | 0.78%
12 | Nc1nonc1-c1nc2cnccc2n1C1CC1 | 0.41% and 1.8% | 0.14% and 3.74% | 5.5% and 7.11% | 1.3% and -6.99% | 0.04% and -7.28% | 3.71% and -1.91% | 3.7% and -1.81% | 6.99% and 5.79% | 5.96% and 2.69% | 10.5% and 2.91%
